According to PubChem BioAssay AID1159580 (chemical genetic matrix, 2015):
The campaign covered roughly 5,500 compounds. About 2,000 (36%) were called active. About 18% were inconclusive and are not listed. The list shows a part of the results. Unmarked numbers belong to inactive results. No stated cut-off is given here; in the data, active means normalized growth mostly below about 0.91 (no sharp cut-off); inconclusive means no clear call, values can overlap the other calls; inactive means mostly above about 0.92.

Test: chemical genetic growth profiling, strain panel (AID 1159580);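 further: tested at 20 µM; growth read once vehicle control cultures reached saturation at 30 °C; 1 = growth at the plate median or of vehicle wells; lower values mean less growth of the strain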
Settings: S. cerevisiae deletion strains, growth OD

Q: Which normalized growth (locus YAL021C, strain ccr4, hits give low values) does the source give for `C=CCCCCCCCCCCCc1ccco1` here?
A: 0.981

Q: And the normalized growth (locus YAL026C, strain drs2, hits give low values)?
A: 0.869 (active)

Q: What about the normalized growth (locus YAL030W, strain snc1, hits give low values) of the same compound?
A: 0.939

Q: And the normalized growth (locus YBL061C, strain skt5, hits give low values)?
A: 0.896 (active)

Q: What about the normalized growth (locus YBR009C, strain hhf1, hits give low values) of the same compound?
A: 0.659 (active)

Q: And the normalized growth (locus YBR023C, strain chs3, hits give low values)?
A: 0.905 (active)

Q: And the normalized growth (locus YBR171W, strain sec66, hits give low values)?
A: 0.995

Q: What about the normalized growth (locus YBR231C, strain swc5, hits give low values) of the same compound?
A: 0.873 (active)

Q: And the normalized growth (locus YBR279W, strain paf1, hits give low values)?
A: 0.873 (active)

Q: What about the normalized growth (locus YCL011C, strain gbp2, hits give low values) of the same compound?
A: 0.803 (active)

Q: What about the normalized growth (locus YCL016C, strain dcc1, hits give low values) of the same compound?
A: 0.861 (active)

Q: What about the normalized growth (locus YCL069W, strain vba3, hits give low values) of the same compound?
A: 0.848 (active)

Q: And the normalized growth (locus YCR088W, strain abp1, hits give low values)?
A: 0.916 (active)

Q: And the normalized growth (locus YDL005C, strain med2, hits give low values)?
A: 0.979

Q: And the normalized growth (locus YDL040C, strain nat1, hits give low values)?
A: 0.999

Q: And the normalized growth (locus YDR001C, strain nth1, hits give low values)?
A: 1.01

Q: What about the normalized growth (locus YDR069C, strain doa4, hits give low values) of the same compound?
A: 0.94

Q: What about the normalized growth (locus YDR137W, strain rgp1, hits give low values) of the same compound?
A: 0.629 (active)

Q: What about the normalized growth (locus YDR159W, strain sac3, hits give low values) of the same compound?
A: 0.854 (active)

Q: What about the normalized growth (locus YDR195W, strain ref2) of the same compound?
A: 0.939

Q: What about the normalized growth (locus YDR297W, strain sur2, hits give low values) of the same compound?
A: 0.878 (active)

Q: And the normalized growth (locus YDR335W, strain msn5, hits give low values)?
A: 0.84 (active)

Q: And the normalized growth (locus YDR392W, strain spt3, hits give low values)?
A: 0.0917 (active)

Q: What about the normalized growth (locus YEL003W, strain gim4, hits give low values) of the same compound?
A: 0.884 (active)

Q: What about the normalized growth (locus YEL037C, strain rad23, hits give low values) of the same compound?
A: 0.995

Q: What about the normalized growth (locus YEL061C, strain CIN8 (second series), hits give low values) of the same compound?
A: 0.52 (active)

Q: What about the normalized growth (locus YER015W, strain faa2, hits give low values) of the same compound?
A: 0.913 (active)

Q: What about the normalized growth (locus YER016W, strain bim1, hits give low values) of the same compound?
A: 0.814 (active)

Q: What about the normalized growth (locus YER111C, strain swi4, hits give low values) of the same compound?
A: 0.975

Q: And the normalized growth (locus YER155C, strain BEM2 (second series), hits give low values)?
A: 0.309 (active)

Q: What about the normalized growth (locus YFR010W, strain ubp6, hits give low values) of the same compound?
A: 0.921

Q: And the normalized growth (locus YGL167C, strain pmr1, hits give low values)?
A: 1.01

Q: What about the normalized growth (locus YGL173C, strain kem1, hits give low values) of the same compound?
A: 0.868 (active)

Q: What about the normalized growth (locus YGL227W, strain vid30, hits give low values) of the same compound?
A: 0.766 (active)

Q: And the normalized growth (locus YGL240W, strain doc1, hits give low values)?
A: 0.869 (active)

Q: And the normalized growth (locus YGL253W, strain hxk2, hits give low values)?
A: 0.82 (active)

Q: And the normalized growth (locus YHR013C, strain ard1, hits give low values)?
A: 0.613 (active)

Q: What about the normalized growth (locus YHR027C, strain rpn1, hits give low values) of the same compound?
A: 0.937

Q: And the normalized growth (locus YHR030C, strain SLT2, hits give low values)?
A: 0.87

Q: And the normalized growth (locus YHR079C, strain IRE1, hits give low values)?
A: 0.858

Q: What about the normalized growth (locus YHR142W, strain chs7, hits give low values) of the same compound?
A: 0.53 (active)

Q: And the normalized growth (locus YJL092W, strain hpr5, hits give low values)?
A: 0.933

Q: And the normalized growth (locus YJL095W, strain BCK1 (second series), hits give low values)?
A: 0.587 (active)

Q: And the normalized growth (locus YJL095W, strain BCK1, hits give low values)?
A: 0.877 (active)

Q: And the normalized growth (locus YJL115W, strain asf1, hits give low values)?
A: 0.984

Q: What about the normalized growth (locus YJL129C, strain trk1, hits give low values) of the same compound?
A: 0.877

Q: What about the normalized growth (locus YJL154C, strain vps35, hits give low values) of the same compound?
A: 1.01

Q: And the normalized growth (locus YJL164C, strain tpk1, hits give low values)?
A: 0.819 (active)

Q: What about the normalized growth (locus YJL166W, strain qcr8, hits give low values) of the same compound?
A: 0.589 (active)

Q: And the normalized growth (locus YJR066W, strain TOR1, hits give low values)?
A: 0.925

Q: What about the normalized growth (locus YKL160W, strain elf1, hits give low values) of the same compound?
A: 0.732 (active)

Q: And the normalized growth (locus YKR026C, strain gcn3, hits give low values)?
A: 0.986

Q: What about the normalized growth (locus YKR091W, strain srl3, hits give low values) of the same compound?
A: 0.996

Q: What about the normalized growth (locus YLL001W, strain dnm1, hits give low values) of the same compound?
A: 0.885 (active)

Q: And the normalized growth (locus YLL026W, hits give low values)?
A: 0.935

Q: And the normalized growth (locus YLL041C, strain sdh2, hits give low values)?
A: 0.968

Q: What about the normalized growth (locus YLR027C, strain aat2, hits give low values) of the same compound?
A: 0.727 (active)

Q: And the normalized growth (locus YLR113W, strain HOG1, hits give low values)?
A: 0.832 (active)

Q: What about the normalized growth (locus YLR221C, strain rsa3, hits give low values) of the same compound?
A: 0.66 (active)

Q: And the normalized growth (locus YLR258W, strain gsy2, hits give low values)?
A: 0.861 (active)

Q: And the normalized growth (locus YLR262C, strain YPT6 (second series), hits give low values)?
A: 0.582 (active)

Q: And the normalized growth (locus YLR320W, strain mms22, hits give low values)?
A: 0.621 (active)

Q: And the normalized growth (locus YLR342W, strain FKS1, hits give low values)?
A: 0.858 (active)

Q: And the normalized growth (locus YLR357W, strain rsc2, hits give low values)?
A: 0.967

Q: And the normalized growth (locus YLR370C, strain arc18, hits give low values)?
A: 0.966

Q: And the normalized growth (locus YLR384C, strain iki3, hits give low values)?
A: 0.967

Q: And the normalized growth (locus YML120C, strain ndi1, hits give low values)?
A: 0.934

Q: And the normalized growth (locus YMR058W, strain fet3, hits give low values)?
A: 0.692 (active)

Q: What about the normalized growth (locus YMR125W, strain sto1, hits give low values) of the same compound?
A: 0.807 (active)

Q: And the normalized growth (locus YMR129W, hits give low values)?
A: 0.976

Q: And the normalized growth (locus YMR205C, strain PFK2, hits give low values)?
A: 0.719 (active)

Q: What about the normalized growth (locus YMR231W, strain pep5, hits give low values) of the same compound?
A: 0.997

Q: What about the normalized growth (locus YNL071W, strain lat1, hits give low values) of the same compound?
A: 0.253 (active)

Q: What about the normalized growth (locus YNL183C, strain NPR1, hits give low values) of the same compound?
A: 0.869

Q: And the normalized growth (locus YNL209W, strain ssb2, hits give low values)?
A: 0.945

Q: And the normalized growth (locus YNL248C, strain rpa49, hits give low values)?
A: 0.879 (active)

Q: What about the normalized growth (locus YNL322C, strain KRE1 (second series), hits give low values) of the same compound?
A: 0.976

Q: And the normalized growth (locus YNR049C, strain mso1, hits give low values)?
A: 0.994

Q: And the normalized growth (locus YOR001W, strain rrp6, hits give low values)?
A: 0.954

Q: What about the normalized growth (locus YOR070C, strain gyp1, hits give low values) of the same compound?
A: 0.833 (active)

Q: And the normalized growth (locus YOR080W, strain dia2, hits give low values)?
A: 0.99

Q: What about the normalized growth (locus YOR083W, strain WHI5, hits give low values) of the same compound?
A: 0.863 (active)

Q: What about the normalized growth (locus YOR106W, strain vam3, hits give low values) of the same compound?
A: 0.819 (active)

Q: What about the normalized growth (locus YOR231W, strain MKK1, hits give low values) of the same compound?
A: 0.856 (active)

Q: And the normalized growth (locus YOR265W, strain rbl2, hits give low values)?
A: 0.976

Q: And the normalized growth (locus YOR270C, strain vph1, hits give low values)?
A: 0.626 (active)

Q: And the normalized growth (locus YOR290C, strain snf2, hits give low values)?
A: 0.909

Q: And the normalized growth (locus YPL051W, strain arl3, hits give low values)?
A: 0.754 (active)

Q: What about the normalized growth (locus YPL078C, strain atp4, hits give low values) of the same compound?
A: 0.79 (active)

Q: What about the normalized growth (locus YPL106C, strain sse1, hits give low values) of the same compound?
A: 0.96

Q: What about the normalized growth (locus YPL240C, strain hsp82, hits give low values) of the same compound?
A: 0.847 (active)

Q: And the normalized growth (locus YPL256C, strain CLN2, hits give low values)?
A: 0.856
